Drawing on PubChem BioAssay AID1508602 (The Scripps Research Institute Molecular Screening Center, 2020), this text covers activation for 93 molecules.

“And” between values parts separate entries of the source, which are not always exact repeats. Identical values can stand only once. The campaign covered roughly 650,000 compounds. About 6,800 (1%) were called active. No stated cut-off is given here; in the data, active means activation above about 4.9%; inactive means the rest. Many of the other results were omitted from the sample, so actives are more common in it than they were. Where a structure was tested more than once in an assay, its records may differ in their call.

For the experiment, the target named is G-protein coupled receptor 151 (Homo sapiens) (UniProt Q8TDV0). Briefly: activates the human receptor GPR151, primary screen, cell-based, PathHunter beta-arrestin, luminescence (AID 1508602).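 Further: 0% = median of compound wells and 100% = cells with positive control.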 The conditions noted are these: PathHunter beta-arrestin GPR151 cells, at 11.2 µM, stronger effect = higher value.
G-protein coupled receptor 151 (Homo sapiens), sequence (Q8TDV0 whole entry, looked up): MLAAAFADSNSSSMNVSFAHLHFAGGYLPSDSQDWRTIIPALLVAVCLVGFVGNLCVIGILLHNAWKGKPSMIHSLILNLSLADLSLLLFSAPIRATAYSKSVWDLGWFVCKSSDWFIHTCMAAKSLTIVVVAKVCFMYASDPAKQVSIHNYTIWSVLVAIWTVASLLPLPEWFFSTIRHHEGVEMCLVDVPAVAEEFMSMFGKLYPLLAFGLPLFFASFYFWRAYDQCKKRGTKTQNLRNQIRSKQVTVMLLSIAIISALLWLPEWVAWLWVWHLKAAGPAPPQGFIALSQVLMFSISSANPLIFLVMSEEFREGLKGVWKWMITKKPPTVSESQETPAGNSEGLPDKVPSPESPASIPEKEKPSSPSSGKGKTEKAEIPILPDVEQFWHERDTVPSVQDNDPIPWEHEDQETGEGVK
As for `COc1ccc(C(=O)C2CCCN(S(=O)(=O)c3cccc(C)c3)C2)c(C)c1` (stereo not drawn), the activation is 5.47% (active). The result for `O=C1CCCN1CCn1cnc2c(NCc3nc4ccccc4[nH]3)nc(N3CCc4ccccc4C3)nc21` reads -1.26% (inactive); that for `Cc1cccc(CN[C@H]2C[C@H]3C(=O)N[C@@H](CC(C)C)C(=O)N3C2)c1`, 1.59% (inactive); that for `CCSc1nc2sccn2c(=O)c1C(=O)NC(Cc1ccccn1)C(F)(F)F` (stereo not drawn), 4.95% (active). The same measure for `O=C(Cc1ccc([N+](=O)[O-])cc1)Nc1cccc(Cl)c1`: -0.456% (inactive). The result for `O=C(NNC1=NCCCCC1)c1ccc([N+](=O)[O-])cc1` reads 4.83% (inactive); that for `COc1ccc(S(=O)(=O)N(C)CC(=O)NCc2ccccn2)cc1C`, 2.7% (inactive). For `COC(=O)c1cc(NC(=O)COc2ccc([N+](=O)[O-])cc2)cc(C(=O)OC)c1`, the activation is 5.49% (active).

For the molecule `CCc1cc2c(=O)c(-c3ccc4c(c3)OCO4)c(C)oc2cc1OC1OC(CO)C(O)C(O)C1O` (stereo not drawn), the activation was 0.749% (inactive). The same measure for `O=C(O)C1CCC(CNc2nc(=S)[nH]c3ccccc23)CC1` (stereo not drawn): -0.367% (inactive); for `O=C(NCc1nc2ccccc2[nH]1)c1ccc2nc(-c3ccccc3)sc2c1`: -1.41% (inactive).

Consider `OCC1(Cc2ccccc2C(F)(F)F)CCN(Cc2ccncc2)CC1`, for which the activation is -0.707% (inactive).

Turning to `O=C(COc1ccc(Cl)cc1)Nc1ccc2oc(=O)ccc2c1`, the activation is 1.66% (inactive).

In the case of `CCC(CC)C(=O)N1CCN(Cc2nc3sc(C)c(C)c3c(=O)[nH]2)CC1`, the activation was 5.71% (active). The same measure for `O=C1Cc2cc(S(=O)(=O)Nc3cccc(Cl)c3)cc3c2N1CCC3`: 5.26% (active). The result for `COc1cc(OC)c(OC)cc1/C=N/N=C1\NC(=O)C(CC(=O)O)S1` (stereo not drawn) reads 0.825% (inactive); that for `COc1ccccc1NC(=O)CSc1nnc(-c2ccc(O)cc2)o1`, -0.782% (inactive). The result for `c1ccc2c(c1)CCC2Nc1nncc(-c2ccc3c(c2)OCO3)n1` (stereo not drawn) reads 0.54% (inactive); that for `Cc1ccc(NC(=O)C2(C)CC3c4ccccc4C2c2ccccc23)cc1C` (stereo not drawn), -0.659% (inactive). As for `Cc1cc(Br)ccc1OCC(=O)N1CCN(C=O)CC1`, the activation is -1.7% (inactive).

Take `CCOC(=O)c1c(NC(=O)COC(=O)C(C)c2c(F)c(F)cc(F)c2F)sc2c1CCCC2` (stereo not drawn): the activation is 1.7% (inactive).

Turning to `CC(NS(=O)(=O)c1ccc([N+](=O)[O-])cc1)C(=O)N/N=C/c1ccc(O)cc1` (stereo not drawn), the activation is 0.173% (inactive). The same measure for `CC(C)C[C@@H]1NC(=O)[C@H]2CN(Cc3ccccc3Cl)CCN2C1=O`: 1.34% (inactive); for `CC(C(=O)NCCN1CCOCC1)n1c2ccccc2c2cn[nH]c(=O)c21` (stereo not drawn): 6.21% (active). The result for `CCCC1=C(C(=O)OCC)C(c2ccc(O)c(OC)c2)C(C#N)=C(N)O1` (stereo not drawn) reads 2.22% (inactive); that for `CSc1ccc2nc(NC(=O)c3ccccc3Cl)sc2c1`, -0.347% (inactive). As to `O=C(O)CN1C(=O)CC(N2C(=O)/C(=C/c3ccc(F)cc3)SC2=S)C1=O` (stereo not drawn), the activation was -1.59% (inactive). The result for `O=C(Nc1ccc(Cl)c(-c2nc3ccccc3o2)c1)c1cc([N+](=O)[O-])ccc1Cl` reads 0.267% (inactive). The same measure for `COc1ccc(-c2nnc(SCCC#N)o2)cc1`: 10.1% (active). The same measure for `COc1ccc(N2CCN(c3ncnc4c3c(-c3ccccc3)cn4-c3ccc(C)cc3)CC2)cc1`: -2.7% (inactive); for `Cc1ccc(/C=N/Nc2nc3c(c(=O)[nH]c(=O)n3C)n2CC(O)COC(C)C)cc1` (stereo not drawn): -0.049% (inactive); for `CC(C)N(CCNc1cc(N2CCOCC2)ncn1)C(C)C`: -0.393% (inactive).

In the case of `CC(C)C(=O)NC(C)c1nnc2n1CCN(Cc1cccc3ncccc13)CC2` (stereo not drawn), the activation was 0.68% (inactive). The result for `O=C(CCc1ccccc1)Nc1cccc(C(=O)N2CCOCC2)c1` reads 11.5% (active); that for `Cc1ccc(Cn2c(=S)[nH]c3ccc(Cl)cc3c2=O)cc1`, 0.529% (inactive); that for `CO[C@@H]1COC(=O)[C@@H](C)COC(=O)[C@H](C)NC(=O)C/C=C/[C@H]1C`, 1.97% (inactive) and 5.04% (active).

Turning to `CC(C)(C)c1ccc(C(=S)NCCCn2ccnc2)cc1`, the activation was 1.31% (inactive).

For `O=S(=O)(c1cccs1)N1CCc2nc(-c3cccnc3)nc(N3CCCCC3)c2C1`, the activation was 0.747% (inactive). The same measure for `COc1ccc(-c2nnc(SCC(=O)Nc3ccc(Br)cc3)nc2-c2ccc(OC)cc2)cc1`: 1.77% (inactive); for `COc1ccc(C=O)cc1OCc1ccc(F)cc1`: 4.92% (active); for `CC(C)[C@@H](N)Cn1nc(-c2cccs2)ccc1=O`: 0.507% (inactive). The same measure for `O=C(N/N=C/c1cc(Cl)ccc1O)c1cc(-c2ccccc2)n[nH]1`: 5.58% (active); for `O=C(O)CCC(=O)N1N=C(c2ccc(O)cc2)CC1c1ccc(Br)cc1` (stereo not drawn): 0.932% (inactive); for `CC(C)(C)C(=O)CSc1nc2c(sc(=S)n2CCc2ccccc2)c(=O)n1Cc1ccco1`: -0.941% (inactive).

`CC1=C(C(=O)Nc2ccccc2C(F)(F)F)C(c2ccccn2)C2=C(CC(C)(C)CC2=O)N1` (stereo not drawn): the activation was 0.421% (inactive). The same measure for `COc1cc([N+](=O)[O-])ccc1NC(=O)C1CCCC1`: 0.251% (inactive); for `O=C(CCc1nnc(CCCCc2ccccc2)o1)N1CCC(N2CCSCC2)CC1`: 7% (active); for `CC(NC(=O)C12CC3CC(CC(C3)C1)C2)c1ccccc1` (stereo not drawn): 1.54% (inactive). The same measure for `COc1ccc(-c2cnn3ccc(Nc4ccc(O)cc4)nc23)c(OC)c1`: -0.387% (inactive); for `CCCCCC(=O)N/N=C(/C)c1ccc(O)cc1O`: 7.91% (active); for `CC(=O)C1=C(c2ccc(C(C)(C)C)cc2)N(C(C)=O)n2cnnc2S1`: 0.857% (inactive). The same measure for `CCN1CCN(C(C)C(=O)Nc2cc(C)on2)CC1` (stereo not drawn): -5.25% (inactive). With `O=C(NCCCN=C1NS(=O)(=O)c2ccccc21)c1ccc(Cl)c(Cl)c1`, the activation is -0.637% (inactive). The result for `Cc1ccc(Cn2cc(C#N)c([N+](=O)[O-])n2)cc1` reads 2.65% (inactive); that for `COc1cc(/C=N/N=C2/NC(=O)CS2)ccc1OC(=O)c1ccccc1C`, 10.4% (active); that for `O=C(N/N=C/c1cccc(Cl)c1Cl)c1ccc(O)cc1`, 0.598% (inactive). The same measure for `CCCCCn1c(=S)[nH]c2cc(C(=O)NCc3ccc4c(c3)OCO4)ccc2c1=O`: -1.93% (inactive). Consider `CC(=O)c1c(C)[nH]c(C(=O)N2CCN(c3ccc(Cl)cc3)CC2)c1C`, for which the activation was 5.19% (active). The result for `COCC(=O)NC(C)c1nnc(SCc2ccccc2C)n1C` (stereo not drawn) reads -0.733% (inactive); that for `Cc1cccc(CN2CCC(n3nccc3NC(=O)C(C)(C)C)CC2)c1`, -0.39% (inactive). The result for `CCOC(=O)C(=O)NCC1COc2ccccc2O1` (stereo not drawn) reads 0.866% (inactive); that for `CN1C(=O)c2ccc(N3C(=O)c4cccc([N+](=O)[O-])c4C3=O)cc2C1=O`, 5.16% (active); that for `Cc1cccc2cnn(CC(=O)N3CCc4ccccc4C3)c12`, -2% (inactive). The same measure for `O=C(NCCc1ccccc1)C(=O)NCCC1CCCCC1`: -1.51% (inactive); for `CCCN1C(=O)c2ccc(C(=O)Nc3ccc(O)cc3C(=O)O)cc2C1=O`: -4.67% (inactive).

With `O=C1NC2(CCN(CC3CCC=CO3)CC2)Oc2ccccc21` (stereo not drawn), the activation is -0.166% (inactive). Turning to `CCOC(=O)c1cccc(NC(=O)/C=C/c2ccc(Cl)cc2)c1`, the activation is -0.517% (inactive).

In the case of `Cc1sc(NC(=O)CN(C(=O)CCc2ccccc2)C2CCCC2)c(C(N)=O)c1C`, the activation is 0.0057% (inactive). The result for `Cc1cn2c3c(=O)n(Cc4ccccc4)c(=O)n(C)c3nc2n1C` reads 0.103% (inactive).

For the molecule `CC(C)(C)c1ccc(OCCNC(=S)NC(=O)c2cncc(Br)c2)cc1`, the activation was 0.8% (inactive). The same measure for `COc1cc2c(cc1/C=C(\C#N)c1nc3ccccc3[nH]1)OCO2`: 0.566% (inactive); for `COc1ccc([N+](=O)[O-])cc1NC(=O)C1CC(Cl)=CCC1C(=O)O` (stereo not drawn): 6.77% (active); for `Cc1ccc(OCC(=O)Nc2ccc(C)c(Cl)c2)cc1C`: 1.59% (inactive). The same measure for `CC1=C(C(=O)OCc2ccc3c(c2)OCO3)C(c2ccc(Cl)c(Cl)c2)NC(=O)N1` (stereo not drawn): -0.562% (inactive); for `CCC(C)OC(=O)C1=C(C)NC2=C(C(=O)CC(c3ccccc3)C2)C1c1ccccc1OCc1ccccc1` (stereo not drawn): 1.93% (inactive); for `CCOc1ccc(NC(=O)COc2ccc(C)cc2C)cc1`: 0.102% (inactive). On to `CN(C)c1cccc(Nc2cc(C(=O)Nc3ccc(N4CCOCC4)cc3)ccn2)c1`, for which the activation was 5.03% (active). The result for `O=C(N1CCCCCC1)C12CC3CC(CC(C3)C1)C2` reads 0.202% (inactive). The same measure for `COC(=O)c1ccc(-c2cnc3ccc(NCCCO)nn23)cc1`: 0.0841% (inactive); for `CC(=O)c1ccc(-c2cnc3[nH]c(=O)n(C4CCCCC4)c3n2)s1`: -0.0776% (inactive); for `CCOc1ccc(/C(O)=C2/C(=O)C(=O)N(CCN(CC)CC)C2c2ccc(C)cc2)c(C)c1` (stereo not drawn): 0.496% (inactive). The result for `O=C(NC1CCN(Cc2ccccc2)CC1)c1ccc(-c2ccccc2)s1` reads 0.522% (inactive); that for `Cc1sc2ncnc(SC3CCCCN(C(=O)c4ccc(F)cc4)C3=O)c2c1C` (stereo not drawn), 2.61% (inactive); that for `COc1cccc(CC(=O)N2CCc3nc(COc4ccccc4)c4c(c3C2)CO[C@@H](C)C4)c1`, 4.35% (inactive). Regarding `Cc1ccc(C)n1-c1ccc(C(=O)NCC(c2ccco2)N(C)C)cc1` (stereo not drawn), the activation is 0.754% (inactive). The same measure for `COc1ccc2ccccc2c1CN1CCc2nnc(C(C)NC(=O)C(C)C)n2CC1` (stereo not drawn): 1.9% (inactive); for `Cc1ccccc1CC1(CO)CCCN(C(=O)CN(C)Cc2ccncc2)C1` (stereo not drawn): 0.125% (inactive); for `CC(C)(C)NC(=O)Cc1coc2ccc3ccccc3c12`: 5.9% (active).

Turning to `COc1ccccc1C1N=C(c2ccc(C)cc2)CC(c2cc(Cl)ccc2O)N1` (stereo not drawn), the activation is 1.39% (inactive). The result for `CCCCOc1ccc(OC(=O)c2ccc(-c3ccc(CC)cn3)cc2)cc1` reads 0.589% (inactive).

For the molecule `COC(=O)C1=CN(CC2CCCO2)C=C(C(=O)OC)C1c1ccc(OC)c(O)c1` (stereo not drawn), the activation is 1.3% (inactive). The same measure for `CC12c3ccccc3C(c3ccccc31)C1C(=O)N(c3ccc(C(=O)O)cc3)C(=O)C12` (stereo not drawn): -0.384% (inactive). `O=C(NC1CC1)c1ccc(-c2nc(NCCN3CCOCC3)c3[nH]cnc3n2)cc1`: the activation was 2.27% (inactive).
